Compound activity (PubChem BioAssay)
Hits are enriched below; roughly 19% of the tested compounds scored in any of these assays.
Shiga inhibitor: Shiga toxin inhibition; Vero cells, Shiga toxin protein synthesis inhibition reporter; inhibition, % at 38.7 µM; 290,000 compounds, 9.2% hits; AID 2315; in the data active means inhibition mostly above about 28%, no sharp cut-off; inactive means mostly below about 43%; further: 0% is about no effect
Pf growth 96h: P. falciparum growth inhibition at 96 hour, primary screen for plastid delayed-death inhibitors; AID 504834; P. falciparum luciferase reporter growth, 96 h; 320,000 compounds, 6.9% hits; Potency, µM (doses to about 28.7 µM), without a hit: at the highest dose activity change, negative = inhibition, hits mostly inhibitors; further: potency means the concentration at half of the fitted maximal effect; on the % scale 0 is the no-effect control and ±100 the full control effect
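Luminescence readout: decreased luciferase signal marks inhibited growth of reporter-expressing P. falciparum in infected red cells (2% hematocrit, 0.05% parasitemia final), exposed to compound two generations (96 h, 37 C, 5% CO2).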
SARS PLP yeast: blocks SARS-CoV papain-like protease in a yeast assay; S. cerevisiae expressing SARS-CoV PLpro, growth rescue; Potency, µM (highest dose often 32.9 µM), inactives show at the highest dose activity, positive = growth rescue, hits mostly activators; 330,000 compounds, 0.19% hits; calls by dose curve; further: potency means the concentration at half of the fitted maximal effect; 0% is about no effect; nearly all actives have a fitted effect of over 55% in size
CHX counter: counter-screen hit for Shiga toxin inhibitors, cycloheximide. cell reporter, cycloheximide protein synthesis inhibition counterscreen. max response, %. 300,000 compounds, 12% hits; in the data active means max response mostly above about 13%, no sharp cut-off; inactive means mostly below about 14%; further: read at 38.3 µM for the half of the compounds with a filed dose; 0% is about no effect
Pf growth 48h: P. falciparum growth inhibition at 48 hours (one generation). P. falciparum luciferase growth in erythrocytes, 48 h. Potency, µM (doses to about 28.7 µM), for inactives: at the highest dose activity change, negative = inhibition, actives largely listed as inhibitors. 310,000 compounds, 5.9% hits. AID 504832; further: potency means the concentration at half of the fitted maximal effect; on the % scale 0 is the no-effect control and ±100 the full control effect
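Growth was read as firefly luciferase luminescence after a 48 h, 37 C, 5% CO2 exposure of compounds to reporter-bearing P. falciparum cultures (0.1% parasitemia, 2% hematocrit final) in Albumax-supplemented RPMI 1640.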
AMA1-RON2 inh: AMA1-RON2 (P. falciparum) interaction inhibition; AlphaScreen AMA1-biotinylated RON2 peptide binding; Potency, µM (highest dose often 58.2 µM), for inactives: at the highest dose activity change, negative = inhibition, hits mostly inhibitors; 360,000 compounds, 0.2% hits; AID 720542;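 further: potency means the concentration at half of the fitted maximal effect; 0% = vehicle wells and -100% = peptide control; nearly all actives have a fitted effect of over 45% in size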
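AMA1 (3D7) with his tag at 25 nM final met compounds first, then biotinylated RON2 peptide at 25 nM; detection used donor plus acceptor beads, 10 µg/mL apiece, read by AlphaScreen after 30 min at room temperature.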
Active calls of the source: *; i = inactive; ? = inconclusive; / = no result shown; [ ] = dose if it differs, or a comment. Unless noted, the call rests on the fitted dose curve; in most records, active means well fitted curve in the direction sought with a large enough effect; inconclusive means small, poorly fitted or top-dose-only effect, or another doubt; inactive means no such curve, though single readings can be large; an effect the other way counts as inactive or inconclusive.

SMILES | Shiga inhibitor | Pf growth 96h | SARS PLP yeast | CHX counter | Pf growth 48h | AMA1-RON2 inh
O=C(O)c1cc2c([nH]c1=O)CCCC2 | -3 | 35% | 1% | -3 | 15% | 1%
Cc1ccc(S(=O)(=O)NC(=O)c2cc(C)n(-c3ccccc3)c2C)cc1 | -23 | -15% | -49% | 8 | 3% | -4%
Nc1nnc(CC(=O)N/N=C/c2ccc(-c3cccc(C(=O)O)c3)o2)s1 | 142* | 20% | 1% | 61* | 18% | -7%
CC(=O)Nc1cccc(-c2csc(Nc3ccc(Cl)cn3)n2)c1 | 146* | 6% | -2% | 46* | -5% | 0%
COc1ccc2c(c1)CCc1c(C(=O)NCCN3CCOCC3)noc1-2 | -14 | 46% | -2% | -2 | -20% | -8%
O=C(NN=C1CCCC1)c1cccc(Br)c1 | 87* | 15% | -6% | 26* | 7% | 50%
Brc1ccc2ncnc(Nc3cccc4ccccc34)c2c1 | 12 | 13µM* | -28% | 0 | ? | -6%
O=C(N/N=C/c1cn(CC(=O)N2CCOCC2)c2ccccc12)c1cccnc1 | 20 | 0% | -2% | 21* | 25% | 94%
COc1ccc(N(C)C(=O)C2CCN(S(=O)(=O)c3cccc4nonc34)CC2)cc1 | -6 | -19% | 2% | 0 | -18% | 0%
COc1cc(CNc2ccc(N3CCCC3)cc2)ccc1OCc1ccccc1 | 55* | 8% | -18% | 42* | 8.3µM* | ?
O=c1oc(-c2cccc(Cl)c2)nc2c1cnn2-c1ccccc1 | -10 | / | -1% | -3 | -6% | 7%
CC(C)(C)OC(=O)NCCCC[C@H](NC(=O)c1[nH]cnc1C(=O)N[C@@H](Cc1ccccc1)C(=O)OC(C)(C)C)C(=O)OC(C)(C)C | -7 | 3.7µM* | 0% | 1 | 2.9µM* | 108%
COc1ccc(N2C(=O)/C(=C\c3ccco3)N=C2SCC(=O)N(C(C)C)C(C)C)cc1Cl | 2 | ? | -7% | 10 | 10µM* | 0%
NC(=O)C1(N2CCCCC2)CCN(C2CC(=O)NC2=O)CC1 (stereo unspecified) | 2 | ? | -7% | -2 | 16% | 5%
Cn1nnnc1Sc1ncnc2scc(-c3ccc([N+](=O)[O-])cc3)c12 | / | 3.7µM* | -7% | / | 13µM* | /
C(=C\c1ccco1)/c1ccc2ccccc2n1 | 52* | 38% | -2% | 38* | 346% | -17%
CCc1ccc(-c2cc(C)no2)cc1S(=O)(=O)NCc1ccco1 | 42* | 29% | -21% | 30* | -17% | -3%
CC1(C)Cc2nc3sc4c(=O)n(CC(=O)NCc5ccccc5)cnc4c3cc2CO1 | 15 | 0% | 7% | 5 | 29% | -5%
O=C1NCCN(Cc2cccc(Oc3ccccc3)c2)C1CC(=O)N1CCCO1 (stereo unspecified) | -23 | 5.2µM* | -1% | -4 | 15% | 7%
Cc1csc(NC(=O)CSc2nnc(-c3ccoc3C)n2Cc2ccco2)n1 | -14 | / | 1% | -8 | -25% | -2%
Cc1cc(=O)c(C(=O)O)nn1-c1ccccc1C(F)(F)F | 1 | 0% | -3% | -1 | 7% | -6%
Cc1ccc(NC(=O)Nc2ccc3c(c2)CCC3)cc1C | 29 | -6% | 4% | 18 | 4% | -13%
COc1cccc(CNCCNC(=O)c2nonc2N)c1 | -8 | 0% | 3% | -1 | 36% | 12%
c1ccc(Cc2nnc3sc(C4COc5ccccc5O4)nn23)cc1 (stereo unspecified) | 1 | ? | -4% | 0 | -7% | 0%
O=C(CN1C(=O)NC(c2ccccc2)(c2ccccc2)C1=O)c1c[nH]c2ccccc12 | -8 | -10% | -1% | 5 | 12µM* | /
SMILES | Shiga inhibitor | Pf growth 96h | SARS PLP yeast | CHX counter | Pf growth 48h | AMA1-RON2 inh
CC1(C)Cc2cccc(OCC(=O)Nc3ccccc3F)c2O1 | / | 0% | -10% | / | 3% | 1%
S=C(Nc1ccccn1)Nc1ccccc1Cl | 72* | -24% | 1% | 35* | -2% | 28%
Cc1ccn2c(NC(=O)c3ccccc3)c(-c3cccs3)nc2c1 | 34 | 51% | 3% | 12 | 22% | -20%
OCCCCNCc1ccc(OCc2ccc(Cl)cc2Cl)cc1 | -19 | 15µM* | -12% | -8 | 13µM* | 0%
O=C(CN1CCN(c2ccc(F)cc2)CC1)Nc1cccnc1Cl | -13 | 26% | 0% | -2 | 2% | -13%
O=C(NCc1ccc(F)cc1)c1cccnc1C(=O)O | 2 | -20% | 0% | -5 | -6%[0.00184 µM] | 22%
COC(=O)CCCN1C(=O)NC(c2ccc(-c3ccccc3)cc2)C(C(=O)OCc2ccccc2)=C1C (stereo unspecified) | / | / | 28% | / | / | 9%
O=C(Nc1cccc(O)c1)c1noc2c1CCc1ccccc1-2 | 33 | / | -8% | 25 | 18% | 1%
Cc1ccc(S(=O)(=O)N2CCCCC2)cc1NC(=O)C1CC(=O)N(Cc2ccccc2)C1 (stereo unspecified) | 6 | -30% | 3% | -1 | ? | -20%
COc1cc(/C=N/NC(=S)NCCN2CCOCC2)ccc1O | -9 | 63% | -33% | -3 | 39% | 49%
CC(=O)c1c(NCCc2ccccc2)nc(=S)n(-c2ccccc2)c1C | -4 | -1% | 1% | 9 | 18% | -5%
Cc1ccccc1-n1nc(C)c2cc(C(=O)N3CCOCC3)sc21 | 20 | 3.3µM* | 5% | 19 | -17% | 6%
Cc1nn(-c2ccccc2)c2sc(C(=O)N3CCc4ccccc4C3)cc12 | -3 | ? | -14% | -1 | -12% | -11%
FC(F)Oc1ccccc1/C=N/Nc1nc2ccccc2o1 | 74* | 130% | 0% | 44* | 77% | 23%
COCCN(C(=O)CCSc1ccc(F)cc1)c1c(N)n(Cc2ccccc2)c(=O)[nH]c1=O | / | 13µM* | -2% | / | ? | 12%
O=C(Nc1cccc(S(=O)(=O)NCc2ccco2)c1)c1cc(-c2ccc(F)cc2)nc2ccccc12 | 70* | 12µM* | -3% | 39* | -23% | -15%
Cc1nn(C)c(C(=O)NC(=S)Nc2ccccc2O)c1Cl | 19 | ? | -5% | 10* | ? | 94%
Clc1ccc(-c2ccn[nH]2)cc1 | 147* | ? | 2% | 53* | 149% | -11%
CC(C)N1CCC1(C)C(=O)Nc1nc2ccccc2[nH]1 (stereo unspecified) | / | / | / | / | / | 50%
CCN(c1ccccc1)S(=O)(=O)c1ccc(Cl)c(NC(=O)Nc2ccc(Cl)cc2C#N)c1 | 47* | -90% | 3% | 30* | ? | -2%
Cc1ccc(S(=O)(=O)N2CC3CCCN3c3ccc(C(F)(F)F)cc32)cc1 (stereo unspecified) | -7 | ? | 3% | -3 | 10µM* | 2%
CC(C)Cc1nc2sc3c(NCc4ccco4)ncnc3c2c2c1COC(C)(C)C2 | -6 | ? | -4% | 18 | ? | -4%
O=C(COc1ccc(F)cc1)Nc1nc(-c2cccnc2)cs1 | / | / | / | / | / | -8%
O=C(NCCS(=O)(=O)N1CCCCCC1)c1ccc(F)cc1 | / | 11% | 2% | / | -7% | 5%
